# Laboratory results published in ChEMBL document CHEMBL1157539, “Thousands of chemical starting points for antimalarial lead identification” (Nature, 2010).
# System: Plasmodium falciparum
# Assay: GSK_TCMDC: Inhibition of Plasmodium falciparum 3D7 in whole red blood cells, using parasite LDH activity as an index of growth. Test compounds present at 2uM
# Assay type: functional
row,Compound,Inhibition
1,CCCCCCNc1cc(C)nc2ccc(OC)cc12.Cl,100%
2,COc1ccc(CCNC(=O)c2cc3c(=O)n4cccc(C)c4nc3n(C)c2=N)cc1,99%
3,CCOc1ccccc1C(=O)Nc1cccc(-c2nc3ncccn3c2C)c1,92%
4,CCc1c[nH]c2c(N(c3ccccc3)S(C)(=O)=O)cc(C(=O)N[C@@H](Cc3ccccc3)[C@H](O)CNC(C)(C)CCCC(C)C)cc12.O=CO,98%
5,Cc1ccc(Oc2ccccc2NC(=O)CCc2nc3ccccc3c(=O)[nH]2)cc1,100%
6,Brc1ccsc1-c1nc(NCCC(c2ccccc2)c2ccccc2)no1,94%
7,O=C(CSc1nc2ccccc2c(=O)n1C1CC1)Nc1cc(C(F)(F)F)ccc1Cl,97%
8,O=C(c1cccs1)N1N=C(c2cccs2)CC1c1cccc([N+](=O)[O-])c1 (centres undefined),95%
9,Br.Oc1ccc(CCNCCCCCCNCCc2ccc(-c3ccccc3)cc2)cc1O,100%
10,COCCCNC(=O)c1ccc(O)c(-c2cc(Cl)cc(Cl)c2)c1,94%
11,COc1ccc2nccc([C@@H](O)CN3CCC(NC(=O)Cn4nc(-c5ccc(C(F)(F)F)cc5)ccc4=O)CC3)c2c1,100%
12,CCc1nc(N)nc(N)c1-c1ccccc1,92%
13,CC(C)(C)CCOC(=O)N1CCc2c(cc(O)c(O)c2Cl)C(c2ccc(O)cc2)C1 (centres undefined),97%
14,COC(=O)c1ccc(C(=O)NCCCCN2CCC(c3ccc4c(c3OC)CCCC4)CC2)cc1-c1ccc(C(F)(F)F)cc1,93%
15,Cc1cccc2nc(-c3cccc(-c4ccc(CNCc5cccc(N)c5)cc4)c3)[nH]c12.O=C(O)C(F)(F)F,100%
16,Cc1cc(-c2ccc3occ(CCN)c3c2)cnc1N,92%
17,COC(=O)c1cccc(CNCc2ccc(-c3ccc(-c4nc5cc(F)ccc5[nH]4)s3)cc2)c1.O=C(O)C(F)(F)F,100%
18,COc1cc(Cc2cnc(N)nc2N)cc(OCCNC(=O)OCc2ccccc2)c1OC,93%
19,Cc1ccc(OC2CCN(CCCCC3(C)C(=O)Nc4ccccc43)CC2)cc1.Cl (centres undefined),100%
20,CCOC(=O)c1ccc(NC(=O)Nc2ccc(-c3ccc(-c4nc5ccccc5[nH]4)cc3)cc2)cc1,100%

row,Compound,Inhibition
1,Cc1nc(-c2nc(N3CCC(C(N)=O)CC3)ncc2-c2ccsc2)sc1C,93%
2,CCOC(=O)c1ccc(N2CCN(CCCNC(=O)/C(=C/C=C/c3cc4cc(Cl)c(Cl)cc4[nH]3)OC)CC2)cc1,93%
3,O=C(Nc1cccc(-c2ccc(-c3nc4ccccc4[nH]3)cc2)c1)Nc1ccc(F)c(F)c1F,100%
4,COc1ccc(NC(=O)CCNc2cc(C)nc(NCc3cccc(C)c3)n2)cc1.O=C(O)C(F)(F)F,100%
5,COc1ccc(N2CCN(CCCCNC(=O)c3ccc(NC(=O)c4ccc(Cl)c(Cl)c4)cc3)CC2)c(OC)c1,100%
6,CC(Oc1ccc(Cl)cc1)C(=O)N(C)C1CCN(CCCCCNC(=O)/C=C/c2ccc(Cl)c(Cl)c2)CC1 (centres undefined),85%
7,Cc1cc(F)ccc1[C@H]1CNCCN1C(=O)N(C)C(C)(C)c1cc(C(F)(F)F)cc(C(F)(F)F)c1.Cl,100%
8,O=C(/C=C/c1ccc(Cl)c(Cl)c1)NCCCCCN1CCC(c2c[nH]c3ccc(O)cc23)CC1,100%
9,O=S(=O)(Nc1ccc(CCN2CCC(N3CCCCC3)CC2)cc1)c1cccc2cccnc12,100%
10,O=C(NOCCOc1ccccc1)c1ccccc1,98%
11,Cc1ccc(NC(=O)c2ccc(CN3CCCN(CC4CCCCC4)CC3)cc2)cc1.O=C(O)C(F)(F)F,93%
12,O=C(/C=C/c1ccc(Cl)c(Cl)c1)NCCCCCN1CCC(c2cn[nH]c2-c2ccccc2)CC1,85%
13,N#CCOc1c(C2CCN(CCCCNC(=O)c3ccc(-c4ccc(C(F)(F)F)cc4)cc3)CC2)ccc2c1CCCC2,97%
14,CC(C)C[C@H](NC(=O)c1ccc(OCCN2CCOCC2)cc1)C(=O)N[C@H](/C=N/N1CC(=O)NC1=O)CCc1ccccc1,88%
15,Cc1cc(Nc2cccc(Cl)c2)nc2ccc(NC(=O)c3ccc(=O)[nH]c3)cc12,100%
16,Cl.Cn1ccnc1S(=O)(=O)CCNCc1ccc(-c2ccc3ncnc(Nc4ccc(OCc5cccc(F)c5)c(Cl)c4)c3c2)o1,100%
17,COc1ccccc1N1CCN(CCCCNC(=O)c2ccc(NC(=O)c3cc4ccccc4o3)cc2)CC1,84%
18,CCc1cn2c3c(cc(C(=O)N[C@@H](Cc4ccccc4)[C@H](O)CN[C@@H](C)CC)cc13)N(C)S(=O)(=O)CC2.O=CO,99%
19,CCCCCNC(=N)c1ccc(OCCCCCOc2ccc(C(=N)NCCCCC)cc2)cc1.Cl,99%
